Screens: PubChem, Broad Institute
Pf Dd2 inh: P. falciparum Dd2 growth inhibitors, primary screen, SYBR Green fluorescence, single dose replicates | 72 h; stronger effect = lower value | activity change, % at 10 µM | actives 2.3% (n = 94,000); in the data active = activity change below about -80%; inconclusive = no clear call, values can overlap the other calls
C diff HTS: C. difficile growth inhibitors, primary screen, HTS; Clostridium difficile clinical isolate growth, OD600, 24 h; stronger effect = lower value; growth activity, negative = inhibition, % at 16 µg/mL (by protocol); actives 0.25% (n = 86,000);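 active = mean growth activity at or below -80% and every replicate also at or below -80%; inconclusive = mean at or below -80% but some replicate above -80%; inactive = mean growth activity above -80%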;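 also: 0% = DMSO wells and -100% = levofloxacin 16 µg/mL wells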
T cruzi growth-1: T. cruzi intracellular proliferation inhibitors, primary screen, cell-based, beta-gal Tulahuen parasites, NIH3T3 host, luminescence | inhibition, % at 8.34 µM | actives 5.9% (n = 77,000) | T. cruzi beta-gal in NIH3T3, GalScreen luminescence, 90 h;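 active = mean inhibition above about 93%, with at least 55% of replicates each passing it, limit read from the data, passing the limit was not always enough; inconclusive = only one of those two conditions holds; inactive = neither condition holds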
T cruzi growth-2: T. cruzi intracellular proliferation inhibitors, confirmation, cell-based, NIH3T3 host, beta-gal parasite, luminescence, cherry-pick; shares compounds with T cruzi growth-1; T. cruzi beta-gal in NIH3T3, GalScreen luminescence, 90 h; inhibition, % at 8.35 µM; actives 72% (n = 5,600);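 active = mean replicate inhibition above about 95% and at least 55% of replicates individually reaching it, limit read from the data; inconclusive = only one of the two criteria is met; inactive = neither criterion is met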
T cruzi growth-3: inhibitors of intracellular T. cruzi replication, confirmation, NIH3T3 host cells, beta-gal parasites, cherry-pick, set 2; shares compounds with T cruzi growth-1; T. cruzi beta-gal in NIH3T3, GalScreen luminescence, 90 h; inhibition, % at 2.09 µM; actives 21% (n = 5,600);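 active = mean inhibition above about 95%, with at least 55% of replicates also reaching it, limit read from the data; inconclusive = meets just one of the two conditions; inactive = meets neither condition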;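 also: plate controls were neutral control median for no effect and positive control median for full effect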
3T3 cytotox: cytotoxicity in mouse NIH/3T3 fibroblasts, confirmation, cytotoxicity control for T. cruzi proliferation inhibitor project, cell-based, cherry-pick, single point; shares compounds with T cruzi growth-1; NIH/3T3 viability, CellTiter-Glo ATP luminescence, 90 h; cytotoxicity (signal decrease), % at 8.35 µM; actives 14% (n = 5,600); AID 651742, 2012;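 active = mean signal decrease across replicates above about 35% based on untreated-well scatter, with enough replicates individually passing, limit read from the data; inconclusive = no rule stated though some were filed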;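 also: 0% = median of neutral control wells and 100% = median of positive control wells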
NIH3T3 tox 2: NIH/3T3 fibroblast cytotoxicity, confirmation, cytotoxicity control, cell-based, cherry-pick, single point, set 2 | NIH/3T3 viability, CellTiter-Glo ATP luminescence, 90 h | actives 56% (n = 5,600) | inhibition, % at 24.9 µM | shares compounds with T cruzi growth-1;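 active = mean loss of cell viability signal at or above a set limit, and enough replicates individually reaching it; inconclusive = meets only the mean limit or only the replicate share; inactive = meets neither condition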;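 also: 0% = median of neutral control wells and 100% = median of positive control wells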
The depositor's hits bear a star; ? = inconclusive; nt = not tested or not shown. This is a sample that favours compounds with a hit; in the whole collection about 6.8% have one here.

SMILES | Pf Dd2 inh | C diff HTS | T cruzi growth-1 | T cruzi growth-2 | T cruzi growth-3 | 3T3 cytotox | NIH3T3 tox 2
C[C@@H]1CCCCO[C@H](CN(C)S(=O)(=O)c2ccccc2)[C@@H](C)CN([C@H](C)CO)C(=O)c2cc(NC(=O)Nc3ccc(C(F)(F)F)cc3)ccc2O1 | -75.1 | 2.5 | 114.6* | ? | -28.1 | 13.2 | 2.2
O=C(c1cccnc1)N1CCCCN2[C@H](CO)[C@H](c3ccc(C#Cc4cccnc4)cc3)[C@@H]2C1 | 21.8 | -0.7 | 72.1 | nt | nt | nt | nt
N#C[C@H]1[C@@H](c2ccc(C#CC3(O)CCCC3)cc2)[C@@H](CO)N1C(=O)C1CCC1 | 18.8 | 1.3 | 18.2 | nt | nt | nt | nt
C[C@H](CO)N1C[C@H](C)[C@H](CN(C)Cc2ccncc2)Oc2c(NS(=O)(=O)c3cn(C)cn3)cccc2C1=O | 6.4 | -3.2 | nt | nt | nt | nt | nt
C[C@H](CO)N1C[C@H](C)[C@@H](CN(C)Cc2ccncc2)OCCCC[C@H](C)Oc2ccc(NS(=O)(=O)c3cccs3)cc2C1=O | 1.5 | -0.2 | 21.1 | nt | nt | nt | nt
C[C@@H]1CN([C@H](C)CO)C(=O)c2cccc(NS(=O)(=O)c3ccccc3)c2O[C@@H]1CN(C)C(=O)Nc1ccc(C(F)(F)F)cc1 | -52.9 | -6.1 | 75.8 | nt | nt | nt | nt
COCC(=O)N(C)C[C@H]1Oc2cc(-c3ccc(F)cc3)ccc2S(=O)(=O)N([C@H](C)CO)C[C@H]1C | 38.9 | -5.5 | 18.3 | nt | nt | nt | nt
CCC(=O)N1CC[C@H]2[C@@H]1c1cc(-c3ccccc3)ccc1N(C)[C@H]2CO | 0.1 | -5.0 | 45.2 | nt | nt | nt | nt
OC[C@H]1[C@H](c2ccc(C#CC3(O)CCCC3)cc2)[C@H]2CN(Cc3ccccc3F)CCCCN21 | -26.1 | 6.4 | 44.2 | nt | nt | nt | nt
C[C@H](CO)N1C[C@H](C)[C@@H](CN(C)S(=O)(=O)c2ccccc2)Oc2cc(-c3cccc(F)c3)ccc2S1(=O)=O | -28.5 | -1.1 | 115.2* | 101.0* | 56.5 | 22.1 | 28.9*
C[C@H](NC(=O)C[C@H]1C[C@@H]2c3cc(NC(=O)Nc4ccc(C(F)(F)F)cc4)ccc3O[C@@H]2[C@H](CO)O1)c1ccccc1 | -25.5 | 11.6 | ? | 101.9* | 11.5 | 47.7* | 70.7*
COc1ccc(S(=O)(=O)N(C)C[C@@H]2Oc3cc(C4=CCCC4)ccc3S(=O)(=O)N([C@H](C)CO)C[C@@H]2C)cc1 | -38.1 | 9.3 | 120.0* | 101.5* | 77.6 | 33.8 | 49.0*
CN(C)C(=O)c1cccc(-c2ccc3c(c2)[C@@H]2[C@@H](CCN2C(=O)C2CC2)[C@@H](CO)N3)c1 | -26.9 | -4.5 | 106.2* | 98.8* | 77.1 | -3.8 | -1.4
CNC[C@H]1Oc2cc(C#CCC3CCCC3)ccc2S(=O)(=O)N([C@@H](C)CO)C[C@@H]1C | -66.0 | 26.0 | ? | -27.5 | -20.1 | -2.1 | -5.6
CN1c2ccc(-c3ccc(F)cc3)cc2[C@H]2[C@H](CCN2C(=O)Cc2cccnc2)[C@@H]1CO | -12.9 | -3.3 | 106.9* | 109.5* | 104.0* | -26.3 | 4.9
COc1cccc(S(=O)(=O)N2CCCCN3[C@H](CO)[C@H](c4ccc(-c5cccnc5)cc4)[C@H]3C2)c1 | -38.0 | -8.6 | 109.8* | 97.4* | 66.2 | 33.4 | 34.9*
O=S(=O)(c1ccccc1F)N1CCCCN2[C@H](CO)[C@@H](c3ccc(-c4cccnc4)cc3)[C@@H]2C1 | 30.8 | -19.7 | 93.9 | nt | nt | nt | nt
C[C@@H]1CN([C@@H](C)CO)C(=O)c2cc(NC(=O)c3ccccc3)ccc2O[C@@H](C)CCCCO[C@H]1CN(C)C(=O)c1ccccc1 | -52.3 | -4.2 | ? | 91.5 | 0.3 | -1.5 | -0.4
C[C@H](CO)N1C[C@H](C)[C@H](CN(C)Cc2ccc(Cl)c(Cl)c2)Oc2c(NC(=O)Nc3cccc4ccccc34)cccc2C1=O | -55.6 | -0.7 | 59.8 | nt | nt | nt | nt
C[C@H](CO)N1C[C@H](C)[C@H](CN(C)S(=O)(=O)c2ccc(Cl)cc2)OCCCC[C@H](C)Oc2ccc(NC(=O)Nc3ccc4c(c3)OCO4)cc2C1=O | -69.5 | 3.1 | 103.7* | 102.7* | 101.7* | -1.5 | 16.4
CCCN(C)C[C@@H]1OCCCC[C@@H](C)Oc2ccc(NC(=O)Nc3ccc(F)cc3)cc2C(=O)N([C@H](C)CO)C[C@@H]1C | 18.2 | 6.2 | 32.3 | nt | nt | nt | nt
Cc1ccc(S(=O)(=O)Nc2ccc3c(c2)C(=O)N(C)[C@H]2CC[C@@H](CC(=O)NCCc4ccncc4)O[C@@H]2CO3)cc1 | -21.2 | -2.4 | -40.7 | nt | nt | nt | nt
C[C@@H]1CN([C@@H](C)CO)C(=O)c2cc(-c3ccc(C(=O)N(C)C)cc3)cnc2O[C@@H]1CN(C)C(=O)c1ccncc1 | 31.5 | -2.5 | nt | nt | nt | nt | nt
C[C@H](CO)N1C[C@H](C)[C@@H](CN(C)S(=O)(=O)c2cccs2)Oc2ccc(NC(=O)Nc3ccc(F)cc3)cc2C1=O | -14.8 | nt | -49.4 | nt | nt | nt | nt
Cc1ccc(S(=O)(=O)Nc2ccc3c(c2)C(=O)N([C@@H](C)CO)C[C@@H](C)[C@@H](CN(C)C(=O)Nc2ccc(F)cc2)OCCCC[C@@H](C)O3)cc1 | -77.1 | nt | 105.3* | 104.3* | 64.4 | -2.8 | -15.6
SMILES | Pf Dd2 inh | C diff HTS | T cruzi growth-1 | T cruzi growth-2 | T cruzi growth-3 | 3T3 cytotox | NIH3T3 tox 2
C[C@H]1CCCCO[C@@H](CN(C)Cc2ccncc2)[C@@H](C)CN([C@@H](C)CO)C(=O)c2cc(NS(=O)(=O)c3ccc(Cl)cc3)ccc2O1 | -43.4 | -4.3 | 91.3 | nt | nt | nt | nt
C[C@@H]1CCCCO[C@@H](CN(C)Cc2ccc(C(F)(F)F)cc2)[C@@H](C)CN([C@@H](C)CO)C(=O)c2cc(NS(=O)(=O)c3cccs3)ccc2O1 | -31.8 | 0.3 | 93.3 | nt | nt | nt | nt
CN1[C@@H]2Cn3c(ccc(-c4ccccc4)c3=O)[C@H]1[C@@H](C(=O)NCCCN1CCOCC1)[C@@H]2CO | -7.1 | -0.3 | 17.5 | nt | nt | nt | nt
C[C@@H]1CN([C@@H](C)CO)S(=O)(=O)c2ccc(/C=C/c3ccccc3)cc2O[C@H]1CN(C)C(=O)c1ccccc1 | -78.0 | 5.0 | 126.6* | 110.0* | 73.6 | 55.4* | 85.0*
C[C@H]1CN([C@@H](C)CO)C(=O)c2ccccc2-c2ccccc2CO[C@@H]1CN(C)Cc1cccc(C(F)(F)F)c1 | -16.3 | 27.8 | nt | nt | nt | nt | nt
C[C@H](CO)N1C[C@H](C)[C@@H](CN(C)Cc2ccc3c(c2)OCO3)Oc2ccc(NS(=O)(=O)c3ccccc3)cc2C1=O | 29.8 | nt | -2.8 | nt | nt | nt | nt
Cc1ccc(S(=O)(=O)N(C)C[C@H]2Oc3ccc(NS(=O)(=O)c4cn(C)cn4)cc3CC(=O)N([C@H](C)CO)C[C@@H]2C)cc1 | 10.1 | nt | 18.9 | nt | nt | nt | nt
COCC(=O)Nc1ccc2c(c1)OC[C@H](C)N(Cc1cncnc1)C[C@@H](C)[C@@H](OC)CN(C)C2=O | nt | nt | 22.4 | nt | nt | nt | nt
